# Inconclusive results are not listed. Entries that show only a call come without a potency. Calls of active or inactive are those of the source. Unless noted, calls follow the shape of the dose curve; as a rule, active = well fitted curve in the direction sought with a large enough effect; inconclusive = small, poorly fitted or top-dose-only effect, or another doubt; inactive = no such curve, though single readings can be large; an effect the other way counts as inactive or inconclusive.
# What was measured:
# [1] = target: Alpha-galactosidase A (Homo sapiens) (UniProt P06280); test: Counterscreen for Glucocerebrosidase Inhibitors: qHTS Assay for Human alpha-Galactosidase at pH 4.5 (AID 992)
# Sequence of Alpha-galactosidase A (Homo sapiens) (P06280 whole entry, looked up): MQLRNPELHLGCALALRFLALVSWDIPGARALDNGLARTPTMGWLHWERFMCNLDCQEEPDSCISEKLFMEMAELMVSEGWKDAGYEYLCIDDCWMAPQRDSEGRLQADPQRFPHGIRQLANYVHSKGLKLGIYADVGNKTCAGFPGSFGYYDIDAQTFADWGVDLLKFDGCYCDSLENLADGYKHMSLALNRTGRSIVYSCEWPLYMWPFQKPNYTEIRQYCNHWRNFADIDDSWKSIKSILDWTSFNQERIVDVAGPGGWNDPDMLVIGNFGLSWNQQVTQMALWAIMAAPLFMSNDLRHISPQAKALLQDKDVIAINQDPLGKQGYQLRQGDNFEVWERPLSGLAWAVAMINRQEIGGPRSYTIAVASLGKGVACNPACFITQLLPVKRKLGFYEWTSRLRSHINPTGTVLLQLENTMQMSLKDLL
# Summary of the method: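 Steps: enzyme (2 nM final), then compound across 0.7 nM to 77 uM, then 80 uM fluorogenic galactopyranoside substrate; incubate 20 min at room temperature; quench at pH 10; measure fluorescence at 365/440 nm.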
# [2] = target: alpha-glucosidase (Oryza sativa, rice) (UniProt Q653V4); test: Counterscreen for Glucocerebrosidase Inhibitors: qHTS Assay for Rice alpha-Glucosidase at pH 5.0 (AID 997)
# Summary of the method: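 Endpoint fluorogenic assay at pH 5.0: compounds (0.7 nM to 77 uM) titrated against 4 nM rice enzyme and 400 uM 4-MU-alpha-glucoside for 20 min at room temperature; NaOH/glycine stop, read ex 365/em 440 nm, Hill-fitted AC50.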
# [3] = Validation of Assay for Modulators of Lamin A Splicing (AID 1459; active = well fitted curve in the direction sought with a large enough effect in the signal ratio; the % refers to the signal ratio;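 also: cells exposed to compound for two days before reading; ratio rise marks activators and ratio drop marks inhibitors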)
# Summary of the method: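 HeLa S3 lamin A-EGFP/DsRed2 stable clone, 600 cells/well, Opti-MEM 2% FBS; compounds by pin tool; 48 hrs, 37 °C/5% CO2; Acumen 488 nm scan, objects 10-100 um; GFP/RFP intensity ratio.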
# [4] = qHTS Assay for Lipid Storage Modulators (AID 1519; calls by dose curve); details: Drosophila S3 cells, BODIPY lipid droplet/cell ratio, laser cytometry, cells loaded with oleic acid; for activity change, negative = inhibition: at 57.5 µM (top of the series)
# Summary of the method: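 Cells seeded at 5,000 per well were treated with compounds over a concentration series and loaded with oleic acid (400 uM, as added). Lipid droplet fluorescence (488 nm excitation, 500-530 nm channel) was read by laser-scanning cytometry and normalized to 20 uM Triacsin C.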
# [5] = target: DNA repair nuclease/redox regulator APEX1 (Homo sapiens) (UniProt P27695); test: qHTS Validation Assay for Inhibitors of the Human Apurinic/apyrimidinic Endonuclease 1 (APE1) (AID 1705;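 also: TAMRA fluorescence gain over two minutes as APE1 cuts a quenched THF abasic duplex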)
# Sequence of DNA repair nuclease/redox regulator APEX1 (Homo sapiens) (P27695 whole entry, looked up): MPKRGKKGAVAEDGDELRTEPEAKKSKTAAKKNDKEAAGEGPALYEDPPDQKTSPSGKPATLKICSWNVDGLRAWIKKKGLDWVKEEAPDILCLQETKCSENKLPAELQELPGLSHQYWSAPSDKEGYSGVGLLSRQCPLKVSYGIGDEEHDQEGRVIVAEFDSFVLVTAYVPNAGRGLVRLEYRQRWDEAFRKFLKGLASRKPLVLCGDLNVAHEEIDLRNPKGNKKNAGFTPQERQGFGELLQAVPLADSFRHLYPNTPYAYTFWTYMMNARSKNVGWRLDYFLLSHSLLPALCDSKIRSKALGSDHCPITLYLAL
# Summary of the method: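 qHTS, 1536-well. APE1 + cpd 15 min RT → 50 nM TAMRA/BHQ-2 THF-abasic dsDNA substrate → kinetic fluorescence, 3 reads/60 s; delta(read3−read1) = reaction progress. No-enzyme buffer = negative control.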
# [6] = Counterscreen for APE1 Inhibitors: Fluorescent Dye Displacement Validation Assay (AID 1707)
# Summary of the method: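 Reaction mixture of 250 nM Thiazole Orange and 50 nM double-stranded abasic-site DNA was dispensed, compounds were pin-transferred, and fluorescence was read at endpoint (480 nm ex, 540 nm em). Reduced fluorescence indicated dye displacement by DNA binding.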
# [7] = target: Endonuclease 4 (Escherichia coli (strain K12)) (UniProt P0A6C1); test: Counterscreen for APE1 Inhibitors: qHTS Validation Assay for Inhibitors of Endonuclease IV (AID 1708)
# Summary of the method: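 Read-out: fluorescence rise (ex 525/em 598 nm) from incision of a TAMRA/BHQ-2 double-stranded THF abasic-site substrate (50 nM), measured kinetically; third-minus-first read difference gave reaction progress. Enzyme 2 nM.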
# [8] = qHTS for differential inhibitors of proliferation of Plasmodium falciparum line 7G8 (AID 1815);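 also: parasite growth measured after three days of incubation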; also: potency is read from the fitted curve at half-maximal effect
# [9] = qHTS for differential inhibitors of proliferation of Plasmodium falciparum line GB4 (AID 1816); details: Potency: Plasmodium falciparum GB4 proliferation inhibition;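 also: parasite growth measured after 72 h incubation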; also: potency is read from the fitted curve at half-maximal effect
# [10] = measured here: cell count channel max response
# [11] = measured here: lipid channel max response
SMILES,outcome [1],outcome [2],outcome [3],"activity change, negative = inhibition [4]","max response [4, 10]","max response [4, 11]",Potency [5],Potency [6],Potency [7],Potency [8],Potency [9]
Cc1[nH]c2ccc(O)cc2c1CCN,inactive,inactive,inactive,-0.216% (inactive),-4.56%,-4.28%,inactive,inactive,inactive,inactive,inactive
CCCN(CCC)C1CCc2cccc(O)c2C1 (centres undefined),–,–,inactive,-0.917% (inactive),-31.4%,-33.3%,inactive,inactive,inactive,inactive,inactive
CC(C)CC(NP(=O)(O)O[C@@H]1O[C@@H](C)[C@H](O)[C@@H](O)[C@H]1O)C(=O)NC(Cc1c[nH]c2ccccc12)C(=O)O (some centres undefined),–,–,inactive,3.22% (inactive),23.5%,29.8%,–,inactive,inactive,inactive,inactive
C=CCN1C[C@@H](C)N([C@H](c2ccc(C(=O)N(CC)CC)cc2)c2cccc(OC)c2)C[C@@H]1C,–,–,inactive,2.23% (inactive),-2.68%,0%,–,inactive,inactive,2.82 µM (active),3.98 µM (active)
CC(N)Cc1c[nH]c2ccc(OCc3cccs3)cc12 (centres undefined),–,–,inactive,-0.884% (inactive),-45.6%,-46.5%,inactive,inactive,–,7.94 µM (active),7.94 µM (active)
CCCn1c(C)c(C(=O)c2ccc3ccccc3c2)c2ccccc21,inactive,–,inactive,-0.784% (inactive),17.8%,16.6%,inactive,inactive,–,7.94 µM (active),10 µM (active)
c1ccc2c(N3CCNCC3)cccc2c1,inactive,–,inactive,-1.92% (inactive),39.8%,34.6%,inactive,inactive,inactive,12.6 µM (active),12.6 µM (active)
N[C@@]1(C(=O)O)CC[C@@H](C(=O)O)C1,–,–,inactive,-2.99% (inactive),-46.9%,-46.9%,inactive,inactive,inactive,inactive,inactive
Oc1ccc2c3c1O[C@H]1c4oc5ccccc5c4C[C@@]4(O)C(C2)N(CC2CC2)CCC314 (some centres undefined),–,–,inactive,0.729% (inactive),69%,72%,–,inactive,inactive,8.91 µM (active),3.16 µM (active)
CC1OC1P(=O)(O)O (centres undefined),–,–,inactive,3.73% (inactive),11.8%,19.6%,–,inactive,inactive,inactive,inactive
CCCN1CC[C@@H]2c3cc(O)ccc3CC[C@@H]21,–,–,inactive,1.73% (inactive),47.3%,49.1%,inactive,inactive,–,–,–

# From PubChem BioAssay (NCATS)
